The test relates to RARg homodimer (NR concentration 270 nM). Briefly: PBM binding z-score (relative to random genomic background probes); higher = stronger binding; sequences stand for … in GC…GCGATTGACAGCGTAGAATGAAGG
An outline of the steps: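 Scanned fluorescence from custom Agilent 4×180K protein-binding microarrays was regression-normalized. Binding z-scores use random background probes as reference. Ligand-free nuclear receptor dimers were incubated on the arrays for 1 h and detected with antibodies against each partner (one per run).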
On to TCATATAGGCAAACAGGTGAAAGTCCGTAAGTTA, for which the PBM binding z-score came to 0.112.

TCTGCTAGGTCAGTAGGTCAGCTAACGAGCTGCC showed a PBM binding z-score of 4.67. For ATCTCTAGGTAACAAGTTCAGTGAGAGAGAGGAC, the PBM binding z-score was 1.54. Consider TCGAGTAGGTTTGTCGGGGCATTCAGCCAACATA, for which the PBM binding z-score is -0.592. As for ATCTCTAGGTAAAAGTTCAGTCAATCCCGAGGAT, the figure is 2.2; as for TCATATAGGTAAGTGCTAGGTGAAAGTCCGATCT, 0.186; as for ATATGTAGGTTATCGGGTCTTTCAGTTTGCGCAT, 0.939.

In turn, GCTAGCAGGCCATTTGGGTCACTGAATGACGGGC came in with a PBM binding z-score of 1.4. In the case of CAAACTAGGCCACGAAAGGTCAAAGTCGAATGAC, the PBM binding z-score was 5.76. In turn, TCTTGAAGATCAATAGAGGTTAAGAAAGTGCGCT displayed a PBM binding z-score of 0.205. As for AGAAAGAGGTTATACGTAGATCAGGGAAGAAAGT, the figure is 1.59; as for ATATGTAGGTTAAGGGTAATTCAGGTTGGTTCGC, 1.08; as for TAGCCTAGGTCATTCAGGGGCCAGTTTAGAAAGC, 4.11. Regarding TCAGACAGGTGGAGGTAACTCAGGTACGCAGTCG, the PBM binding z-score is -0.245.

As for GGAACGAGAGCATTCGAGTTGATAGCATGGCGAT, the PBM binding z-score is -0.276. To ACTAGCAGACCAAGGGTCACTCAAGATTAGTCCG belongs 3.3; to TCAGACAGGTGAAGGTACCTCAGGTACGCAGTCG, 0.332; to CGTCAAAGATCAACTAAGGTAACGTAAAGCACGC, 0.647. Sequence ATCTATAGGTAAGACTCAGTTCAGTGAAGAACGC yielded a PBM binding z-score of 0.517. To GCTGCTAGGTCAACAGATGGTCAGCTAAAGCTCG belongs 4.85; to TAGCCCAGGTCATTCAGGGGCCAGTATAGAAAGC, 4.29. As to CGACCAAGGTCAAAGGTCAGTGAAGAGATGACGG, the PBM binding z-score was 8.05. In turn, CCGACTGGGGCAGAAGGTTACCATAAGCCAGCCC registered a PBM binding z-score of 0.806. Take ATCGAAAGGTCGAAGGTTAGTATACCCACCCGAA: the PBM binding z-score worked out at 3.94. As for TCGCGGAGGACACGAAGGTCAGAGCTTTCCAGAG, the figure is 3.52; as for CGAACTGGGTCATTGACAGGACAGTGAATAGTAA, 3.3.

The sequence CCGACTGGGGCAATGGTTACCATACTCAGTACGA had a PBM binding z-score of 0.28. As for TCTTGTAGATCAAAGGTAAAGAAAGCCGAAGCCT, the figure is -0.165. Take TAGCCTAGGTCATTCCGGGGCCAGTATAGAAAGC: the PBM binding z-score was 4.24. The sequence TCATATAGGTAAATGCTAGTTGAAAGTCCGATCT yielded a PBM binding z-score of 0.163. For the sequence GCTTACGGGTCAAAGATTATAGCATGAATAGAAT, the PBM binding z-score came to 4.34. To CCTAGTAGGTCAGGAGGTCACACACCGGATATGA belongs 6.37; to TCATAGAGGTAAAGGTGAAAGTCGAACGATATGA, 1.52; to ATCTCTAGGTAAAGTACAGTGAAAGATCGATAGA, 0.733. To GGAACGAGGGCATTCGAGTTGGTAGCATGGCGAT belongs 0.965; to CTTCCAAGGTCAAGGTCAGTGAAAGAGACTCGAA, 7.26.

As to GGAACGACGGCAAGTTGATAGCAGAGTTTGATGG, the PBM binding z-score was -0.0502. CTCGAAAGGTCGGTAGAGGTGAGTATACGGATAA returned a PBM binding z-score of 2.98. Consider ACTAGAAGGCCAAGTTTGGGTCACTCAAACAAAG, for which the PBM binding z-score worked out at 2.36. As for TGTCAAACTTCAAAGGTAACGTAAGTATCCACAC, the figure is 0.586.

The record behind these values is the supplement of paper PMC6555819.
